In PubChem BioAssay (NCATS):
Records with an inconclusive call do not appear. Activity calls are given as the source filed them. Unless noted, calls follow the shape of the dose curve; as a rule, active = well fitted curve in the direction sought with a large enough effect; inconclusive = small, poorly fitted or top-dose-only effect, or another doubt; inactive = no such curve, though single readings can be large; an effect the other way counts as inactive or inconclusive.

How the values were obtained:
[1] = qHTS assay for small molecule antagonists of peroxisome proliferator-activated receptor delta signaling (AID 588535); details: HEK293T PPARd-UAS-bla, beta-lactamase FRET ratio, 18 h; 460 nm channel;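 also: cells co-treated with a PPAR-delta agonist as stimulator during compound exposure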
Procedure, shortened: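 Titrations were run on PPAR-delta-UAS-bla HEK293T cells in charcoal/dextran-stripped serum, incubated 18 h at 37 C. CCF4 fluorescence (460/530 nm) after 2 h RT; Hill equation yields IC50 and maximal response.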

[2] = target: Peroxisome proliferator-activated receptor gamma (Homo sapiens) (UniProt P37231); test: qHTS assay for small molecule agonists of peroxisome proliferator-activated receptor gamma signaling (AID 588536; active = well fitted curve in the direction sought with a large enough effect in the signal ratio, with a control signal flat, not every such curve was filed as active; the % refers to the signal ratio;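 also: 0% = DMSO basal wells and 100% = rosiglitazone at 2 µM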); details: HEK293 PPARg-UAS-bla, beta-lactamase ratio, 16 h, percent of rosiglitazone response, DMSO as zero; series mostly up to 76.7 µM
Procedure, shortened: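 This is an agonist-mode beta-lactamase reporter assay in HEK293 PPAR-gamma-UAS-bla cells with 1% charcoal/dextran FBS. Compound titrations ran 16 h at 37 C before CCF4 detection. EC50 and efficacy are Hill fits scaled to 2 uM rosiglitazone (100%) and DMSO basal.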

[3] = target: Vitamin D3 receptor (Homo sapiens) (UniProt P11473); test: qHTS assay for small molecule antagonists of vitamin D receptor signaling (AID 588541; calls by dose curve;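 also: receptor activated by calcitriol during compound treatment; % is scaled to controls: 0 for no effect and ±100 for the full control effect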); details: HEK293T VDR-UAS-bla, beta-lactamase ratio, antagonist mode; series mostly up to 76.7 µM
Procedure, shortened: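 Antagonist-mode beta-lactamase reporter assay: HEK293T VDR-UAS-bla cells were exposed to titrated compound alongside 1-alpha,25-dihydroxyvitamin D3 at 3 nM final for 16 h. Values were normalized to the 50 nM agonist control and DMSO basal, with IC50 and efficacy from Hill equation fits.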

[4] = target: Thyroid hormone receptor beta (Homo sapiens) (UniProt P10828); test: qHTS assay for small molecule agonists of thyroid hormone receptor beta signaling (AID 588545; calls by dose curve;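 also: 0% = DMSO only and 100% = 10 nM T3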); details: TR-UAS-bla GripTite HEK 293, beta-lactamase ratio, agonist mode, 18 h; series mostly up to 76.7 µM
Procedure, shortened: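 Efficacy and EC50 values derive from Hill fits of qHTS titration data, normalized to 10 nM T3 and DMSO-only wells. HEK 293 reporter cells were stimulated for 18 hrs at 37 C, with beta-lactamase activity measured by CCF4 fluorescence.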

[5] = qHTS assay for environmental chemicals that activate the Aryl hydrocarbon Receptor (AhR) signaling pathway (AID 651777); details: 1A2-DRE human hepatoma cells, luciferase, 24 h; activation: stronger effect = higher value; also: % of control where 0% means no effect; nearly all actives have a fitted effect of over 15% in size
Procedure, shortened: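 Human hepatoma 1A2-DRE cells, stably carrying a dioxin response element and CYP1A2 promoter driving luciferase, were exposed to compounds for 24 hr at 37 C and 5% CO2. Luciferase signal was then read after 30 min One-Glo at room temperature.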

[6] = target: Peroxisome proliferator-activated receptor alpha (Homo sapiens) (UniProt Q07869); test: qHTS assay for small molecule agonists of the peroxisome proliferator-activated receptor alpha (PPARalpha) signaling pathway (AID 651778); details: PathHunter PPARalpha complementation, chemiluminescence, 6 h; max response: stronger effect = higher value; also: % of control where 0% means no effect
Procedure, shortened: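 Chemiluminescence from complemented enzyme reported PPARalpha activation in cells after 6 hr of compound treatment at 37 C. The detection reagent was incubated for 60 min at room temperature, and compounds were scored as agonists.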

[7] = qHTS assay for small molecule agonists of the antioxidant response element (ARE) signaling pathway measured by Nrf2-dependant transcriptional activity - cell viability counter screen (AID 720653; active = well fitted curve in the direction sought with a large enough effect in the repeat runs; an effect the other way counts as inactive or inconclusive; also: % is scaled to controls: 0 for no effect and ±100 for the full control effect); details: ARE-bla HepG2 viability, CellTiter-Glo ATP luminescence, 16 h; max response: stronger effect = lower value
Procedure, shortened: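 Cytotoxicity counter screen: intracellular ATP quantified by CellTiter-Glo luminescence in the same ARE-bla HepG2 plates, after 16 h compound exposure and a 2 h beta-lactamase substrate step.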

[8] = qHTS assay for cell viability of the p53RE-bla HCT-116 cell line (AID 743292); details: p53RE-bla HCT-116 viability, ATP luminescence, 16 h; series mostly up to 95 µM; also: % is scaled to controls: 0 for no effect and ±100 for the full control effect; nearly all actives have a fitted effect of over 55% in size
Procedure, shortened: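 CellSensor p53RE-bla HCT-116 cells, 4,000/well, preincubated 5 h at 37 C, then exposed to compounds in DMSO for 16 h at 37 C. Viability read as CellTiter-Glo luminescence (intracellular ATP) after 30 min at room temperature.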

[9] = target: Glucocorticoid receptor (Homo sapiens) (UniProt P04150); test: qHTS assay for small molecule agonists of glucocorticoid receptor signaling (AID 588532; active = well fitted curve in the direction sought with a large enough effect in the signal ratio, with a control signal flat; the % refers to the signal ratio;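 also: 100% = dexamethasone at 0.1 µM and 0% = DMSO only wells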); details: HeLa MMTV-bla, beta-lactamase ratio, agonist, 18 h; stronger effect = higher value; percent of dexamethasone control, DMSO zero
Procedure, shortened: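 Agonist-mode qHTS: GRE-driven beta-lactamase in HeLa cells exposed 18 h to titrated compounds (up to 92 uM), then CCF4 ratio read after 2 h at RT; Hill-fitted EC50, efficacy relative to 0.1 uM dexamethasone.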

[10] = target: Peroxisome proliferator-activated receptor gamma (Homo sapiens) (UniProt P37231); test: qHTS assay for small molecule antagonists of peroxisome proliferator-activated receptor gamma signaling (AID 588537; active = well fitted inhibition curve with a large enough effect in the signal ratio, with a control signal flat, not every such curve was filed as active; the % refers to the signal ratio;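 also: reporter cells co-stimulated with 50 nM rosiglitazone agonist during compound treatment; % of control where 0% means no effect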); details: HEK293 PPARg-UAS-bla, beta-lactamase ratio, antagonist mode; series mostly up to 76.8 µM
Procedure, shortened: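 Antagonist-mode β-lactamase reporter screen run as a titration series. HEK293 PPARγ-UAS-bla cells are stimulated with rosiglitazone (50 nM final) for 16 h, then CCF4 is read at 460/530 nm. Data are scaled between DMSO and rosiglitazone and fitted to the Hill equation.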

[11] = target: Vitamin D3 receptor (Homo sapiens) (UniProt P11473); test: qHTS assay for small molecule agonists of vitamin D receptor signaling (AID 588543; calls by dose curve;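 also: 0% = DMSO basal and 100% = reference agonist control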); details: HEK293T VDR-UAS-bla, beta-lactamase ratio, 16 h; series mostly up to 76.8 µM
Procedure, shortened: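 β-lactamase reporter, VDR-UAS-bla HEK293T, agonist mode. Cells plated 5 h at 37 °C, compound titration 16 h at 37 °C, CCF4 dye 2 h RT, ratio 460/530 nm. Hill fit → EC50, efficacy vs 50 nM 1α,25-(OH)2D3.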

[12] = qHTS assay for small molecule agonists of retinoid X receptor alpha signaling (AID 588544; calls by dose curve; also: potency is read from the fitted curve at half-maximal effect;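 as to activation: 0% = DMSO basal wells and 100% = reference agonist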); details: HEK293T RXRa-UAS-bla, beta-lactamase reporter, 18 h; 530 nm emission
[13] = target: Retinoic acid receptor RXR-alpha (Homo sapiens) (UniProt P19793); test: as above; details: HEK293T RXRa-UAS-bla, beta-lactamase reporter, 18 h; series mostly up to 76.7 µM
[14] = qHTS assay for small molecule antagonists of retinoid X receptor alpha signaling (AID 588546; active = well fitted inhibition curve with a large enough effect in the signal ratio, with a control signal flat, not every such curve was filed as active; the % refers to the signal ratio; also: potency is read from the fitted curve at half-maximal effect;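 as to max response: cells stimulated with 9-cis-retinoic acid as agonist; % is scaled to controls: 0 for no effect and ±100 for the full control effect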); details: HEK293T RXRa-UAS-bla, beta-lactamase ratio, antagonist mode; measured here: W530 green channel, cytotoxicity proxy
Procedure, shortened: (§1)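 Beta-lactamase reporter inhibition, read as CCF4 fluorescence ratio (ex 405, em 460/530 nm) after 2 h at RT. HEK293T UAS-bla cells, 2500/well, were stimulated with 9-cis-RA at 500 or 100 nM final alongside test compound for 18 h at 37 C.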

[15] = target: Retinoic acid receptor RXR-alpha (Homo sapiens) (UniProt P19793); test: as above; details: HEK293T RXRa-UAS-bla, beta-lactamase ratio, antagonist mode
Procedure, shortened: as §1

[16] = qHTS assay for small molecule activators of the p53 signaling pathway (AID 651743; active = well fitted activation curve with a large enough effect in the signal ratio, not every such curve was filed as active; the % refers to the signal ratio; also: % of control where 0% means no effect); details: HCT-116 p53RE-bla, beta-lactamase FRET ratio, 16 h; activation: stronger effect = higher value
Procedure, shortened: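 After 16 hours compound treatment at 37 C, HCT-116 cells stably expressing p53RE-driven beta-lactamase were loaded with LiveBLAzer B/G FRET substrate for 2 hours at room temperature. Fluorescence intensity served as the p53 activation read-out.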

[17] = qHTS assay for small molecule agonists of the antioxidant response element (ARE) signaling pathway measured by Nrf2-dependant transcriptional activity (AID 720636; active = well fitted curve in the direction sought with a large enough effect in the repeat runs; an effect the other way counts as inactive or inconclusive; also: % of control where 0% means no effect); details: ARE-luc HepG2, Nrf2 luciferase reporter, 16 h; series mostly up to 92.4 µM
Procedure, shortened: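 ARE-luc HepG2 cells carrying an Nrf2-responsive luciferase reporter were plated in medium with 1% dialyzed FBS, left 6 hr at 37 C to attach, then exposed to compound for 16 hr. Luciferase luminescence was read after ONE-Glo addition.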

[18] = qHTS assay for cell viability of HEK293 cells (AID 743288); details: ATP luminescence (CellTiter-Glo), 18 h; max response: stronger effect = lower value; also: % is scaled to controls: 0 for no effect and ±100 for the full control effect; nearly all actives have a fitted effect of over 50% in size
Procedure, shortened: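 ATP luminescence (CellTiter-Glo) reports metabolically competent cell number after parental HEK293 cells, 2,000/well, were treated with DMSO-dissolved compounds for 18 h at 37 C; reagent incubation 30 min, room temperature.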

[19] = target: Nuclear receptor subfamily 1 group I member 2 (Rattus norvegicus) (UniProt Q9R1A7); test: qHTS assay for small molecule activators of the rat pregnane X receptor (rPXR) signaling pathway (AID 651751; call rule not given here; also: 0% is about no effect); details: rPXR reporter cells, luciferase (One-Glo), 24 h
[20] = qHTS assay for small molecule activators of the human pregnane X receptor (PXR) signaling pathway (AID 720659; call rule not given here; also: 0% is about no effect); details: DPX-2 HepG2 CYP3A4-luciferase, 24 h; series mostly up to 92.3 µM

Sequence of Vitamin D3 receptor (Homo sapiens) (P11473 whole entry, looked up): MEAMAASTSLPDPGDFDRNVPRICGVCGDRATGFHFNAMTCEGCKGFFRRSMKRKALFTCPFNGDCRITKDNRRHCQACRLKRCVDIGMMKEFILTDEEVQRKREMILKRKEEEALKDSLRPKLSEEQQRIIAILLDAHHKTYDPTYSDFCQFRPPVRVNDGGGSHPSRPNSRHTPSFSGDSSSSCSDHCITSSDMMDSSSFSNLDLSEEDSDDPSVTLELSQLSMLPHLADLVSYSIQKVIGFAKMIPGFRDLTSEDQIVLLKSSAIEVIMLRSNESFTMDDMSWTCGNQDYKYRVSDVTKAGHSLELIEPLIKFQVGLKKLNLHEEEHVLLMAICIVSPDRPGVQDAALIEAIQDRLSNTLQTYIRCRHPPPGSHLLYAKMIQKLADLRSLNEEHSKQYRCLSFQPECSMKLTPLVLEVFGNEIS
Sequence of Glucocorticoid receptor (Homo sapiens) (P04150 whole entry, looked up): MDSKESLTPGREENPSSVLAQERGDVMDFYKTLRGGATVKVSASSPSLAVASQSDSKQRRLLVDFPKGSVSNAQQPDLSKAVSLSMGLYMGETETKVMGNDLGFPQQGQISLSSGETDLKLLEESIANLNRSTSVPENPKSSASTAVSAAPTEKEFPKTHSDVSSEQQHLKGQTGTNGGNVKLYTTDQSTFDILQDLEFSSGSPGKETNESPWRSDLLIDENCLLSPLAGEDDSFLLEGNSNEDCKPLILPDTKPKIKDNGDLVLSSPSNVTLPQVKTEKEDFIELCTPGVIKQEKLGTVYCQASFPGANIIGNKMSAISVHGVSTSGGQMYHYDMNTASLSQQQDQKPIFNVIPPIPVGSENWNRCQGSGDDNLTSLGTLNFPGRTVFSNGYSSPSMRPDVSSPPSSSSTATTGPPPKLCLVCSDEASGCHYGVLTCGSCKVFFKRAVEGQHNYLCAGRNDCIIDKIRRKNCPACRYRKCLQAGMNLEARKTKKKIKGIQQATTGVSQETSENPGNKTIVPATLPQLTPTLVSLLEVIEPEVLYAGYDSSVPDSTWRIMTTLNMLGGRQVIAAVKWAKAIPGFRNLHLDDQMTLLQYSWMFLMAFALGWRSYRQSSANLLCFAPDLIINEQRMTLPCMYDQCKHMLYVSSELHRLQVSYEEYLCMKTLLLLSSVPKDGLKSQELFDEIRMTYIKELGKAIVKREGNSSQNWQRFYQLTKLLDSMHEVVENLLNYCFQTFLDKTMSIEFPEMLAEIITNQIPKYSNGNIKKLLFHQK
Sequence of Nuclear receptor subfamily 1 group I member 2 (Rattus norvegicus) (Q9R1A7 whole entry, looked up): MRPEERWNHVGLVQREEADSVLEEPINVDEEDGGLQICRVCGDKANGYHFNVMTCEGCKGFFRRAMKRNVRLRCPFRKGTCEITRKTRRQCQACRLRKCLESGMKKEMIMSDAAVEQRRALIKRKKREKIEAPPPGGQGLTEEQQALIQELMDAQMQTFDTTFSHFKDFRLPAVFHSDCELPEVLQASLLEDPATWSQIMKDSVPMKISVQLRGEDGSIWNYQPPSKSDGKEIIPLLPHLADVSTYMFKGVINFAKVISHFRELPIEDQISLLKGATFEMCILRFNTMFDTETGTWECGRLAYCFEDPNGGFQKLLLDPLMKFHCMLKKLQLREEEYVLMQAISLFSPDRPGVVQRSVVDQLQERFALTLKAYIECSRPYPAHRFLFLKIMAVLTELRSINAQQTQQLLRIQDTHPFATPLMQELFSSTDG
Sequence of Retinoic acid receptor RXR-alpha (Homo sapiens) (P19793 whole entry, looked up): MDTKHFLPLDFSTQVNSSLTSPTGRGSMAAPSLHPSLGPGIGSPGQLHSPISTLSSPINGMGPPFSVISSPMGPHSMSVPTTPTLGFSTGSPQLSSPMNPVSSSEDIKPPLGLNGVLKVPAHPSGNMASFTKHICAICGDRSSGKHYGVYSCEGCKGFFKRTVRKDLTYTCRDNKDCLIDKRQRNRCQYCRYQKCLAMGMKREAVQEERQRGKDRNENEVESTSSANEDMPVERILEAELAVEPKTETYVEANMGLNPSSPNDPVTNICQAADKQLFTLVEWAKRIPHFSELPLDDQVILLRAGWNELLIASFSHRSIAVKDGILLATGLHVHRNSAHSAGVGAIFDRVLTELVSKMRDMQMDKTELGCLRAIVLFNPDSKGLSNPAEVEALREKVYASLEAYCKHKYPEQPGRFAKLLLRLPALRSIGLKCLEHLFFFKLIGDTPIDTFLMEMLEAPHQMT
Sequence of Thyroid hormone receptor beta (Homo sapiens) (P10828 whole entry, looked up): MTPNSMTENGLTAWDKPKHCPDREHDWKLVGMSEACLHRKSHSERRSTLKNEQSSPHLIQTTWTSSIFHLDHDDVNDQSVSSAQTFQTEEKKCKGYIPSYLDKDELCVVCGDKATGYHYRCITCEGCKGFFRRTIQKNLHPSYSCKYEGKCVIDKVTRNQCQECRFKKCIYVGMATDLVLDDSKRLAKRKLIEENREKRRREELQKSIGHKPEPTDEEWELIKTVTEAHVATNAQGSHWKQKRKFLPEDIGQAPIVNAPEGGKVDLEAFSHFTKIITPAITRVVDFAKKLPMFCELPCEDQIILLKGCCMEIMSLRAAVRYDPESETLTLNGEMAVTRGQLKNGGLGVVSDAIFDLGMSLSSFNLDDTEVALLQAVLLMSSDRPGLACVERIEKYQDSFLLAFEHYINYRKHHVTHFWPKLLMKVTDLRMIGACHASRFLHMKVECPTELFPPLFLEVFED
Sequence of Peroxisome proliferator-activated receptor alpha (Homo sapiens) (Q07869 whole entry, looked up): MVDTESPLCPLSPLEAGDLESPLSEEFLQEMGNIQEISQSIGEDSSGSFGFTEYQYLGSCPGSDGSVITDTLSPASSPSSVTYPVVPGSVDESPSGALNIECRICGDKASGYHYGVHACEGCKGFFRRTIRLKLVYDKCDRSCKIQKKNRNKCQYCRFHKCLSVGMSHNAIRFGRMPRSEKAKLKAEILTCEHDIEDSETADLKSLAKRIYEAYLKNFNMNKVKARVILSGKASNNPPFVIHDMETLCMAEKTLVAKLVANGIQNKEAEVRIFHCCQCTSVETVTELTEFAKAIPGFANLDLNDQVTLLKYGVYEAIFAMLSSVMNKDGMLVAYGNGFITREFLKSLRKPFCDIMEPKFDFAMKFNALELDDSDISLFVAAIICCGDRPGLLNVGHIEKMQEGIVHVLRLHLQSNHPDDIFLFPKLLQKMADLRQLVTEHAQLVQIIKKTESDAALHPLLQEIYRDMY
Sequence of Peroxisome proliferator-activated receptor gamma (Homo sapiens) (P37231 whole entry, looked up): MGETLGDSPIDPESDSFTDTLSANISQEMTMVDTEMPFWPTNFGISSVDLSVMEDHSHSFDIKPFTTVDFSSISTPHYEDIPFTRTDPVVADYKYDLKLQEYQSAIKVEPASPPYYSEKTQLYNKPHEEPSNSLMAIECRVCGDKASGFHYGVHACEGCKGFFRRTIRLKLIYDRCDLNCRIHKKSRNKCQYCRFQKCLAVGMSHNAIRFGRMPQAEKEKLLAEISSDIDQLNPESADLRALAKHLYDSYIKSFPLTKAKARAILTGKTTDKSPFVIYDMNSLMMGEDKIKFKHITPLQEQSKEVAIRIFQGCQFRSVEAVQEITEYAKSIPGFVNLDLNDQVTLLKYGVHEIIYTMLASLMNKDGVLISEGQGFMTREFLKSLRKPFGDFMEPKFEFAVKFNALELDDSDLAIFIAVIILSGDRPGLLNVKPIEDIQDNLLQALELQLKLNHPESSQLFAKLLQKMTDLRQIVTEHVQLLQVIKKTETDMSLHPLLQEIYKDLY

CCOC(=O)NCCOc1ccc(Oc2ccccc2)cc1
inactive: outcome [2] | Potency [3] | Potency [4] | activation [5] 5.93% | max response [6] -0.313% | max response [7] -19.4% | Potency [8]
-16.1%: max response [1]

C=C(C)C(=O)OCCOCCOCCOC(=O)C(=C)C
inactive: activation [9] 9.85% | outcome [2] | Potency [10] | outcome [11] | Potency [13] | Potency [4] | max response [15] 4.6% | activation [16] -4.46% | activation [5] -1.22% | max response [6] -0.929% | Potency [17] | max response [7] -16.9% | max response [18] -8.3% | Potency [8] | max response [19] -0.564% | outcome [20]
3.38%: max response [14]
1.13%: max response [12]

CC(C)CC(C)(O)C#CC(C)(O)CC(C)C (stereo not drawn)
inactive: activation [9] 4.46% | outcome [2] | Potency [10] | Potency [3] | outcome [11] | Potency [13] | Potency [4] | max response [15] -21.9% | activation [16] 1.9% | activation [5] 0.133% | max response [6] -1.54% | Potency [17] | max response [7] -3.69% | max response [18] -6.63% | Potency [8]
-0.0198%: max response [14]
10.7%: max response [12]

CC(=O)c1c(C)c([N+](=O)[O-])c(C(C)(C)C)c([N+](=O)[O-])c1C
active: Potency [13] 28.2 µM
inactive: activation [9] 3.65% | outcome [2] | Potency [10] | Potency [3] | outcome [11] | Potency [4] | activation [5] 0.439% | max response [6] 8.73% | Potency [17] | max response [7] -1.24% | max response [18] -8.24% | Potency [8]
-17.8%: max response [12]
-16.8%: max response [1]
-24%: max response [14]

CCOCCOCCOCCO
inactive: outcome [2] | Potency [10] | Potency [3] | outcome [11] | Potency [13] | Potency [4] | max response [15] -20% | activation [5] -0.451% | max response [6] -1.08% | Potency [17] | max response [7] 19.8% | max response [18] -2.83% | Potency [8] | max response [19] 10.6% | outcome [20]
-7.49%: max response [12]
0.354%: max response [14]

CCCCCCCCCCCC[N+](C)(C)C
inactive: activation [9] -4.8% | Potency [10] | Potency [3] | outcome [11] | Potency [4] | activation [16] 12.8% | activation [5] 9.5% | max response [6] -0.842% | Potency [17] | max response [7] -23.2% | max response [18] -25.6% | Potency [8] | max response [19] -11.2% | outcome [20]
5.9%: max response [14]
active: Potency [15] 17.8 µM
-26.8%: max response [1]
